Among the data in ChEMBL document CHEMBL4513216, “Probing the Open Global Health Chemical Diversity Library for Multistage-Active Starting Points for Next-Generation Antimalarials” (ACS Infect Dis, 2020) are INHIBITION values, retold here.

The structures appear in SMILES notation. The campaign covered roughly 69,000 compounds. About 8,600 (12%) showed an effect of 50% or more. The full list was thinned out, with strong results kept by preference.

The experiment concerns Plasmodium berghei. Put plainly: Screen against P. berghei liver stage (PbLuc), transformed with Luciferase, at 10uM. In kind it is functional, HepG2. To be noted: tested at 10 uM.
`COCCNC(=O)C1(Cc2ccccc2-c2ccncc2)CCOCC1`: the INHIBITION is 40%. In the case of `CN1CCN(CCCNC(=O)CCc2nc3cc(Br)cnc3[nH]2)CC1` it was 38.9%; in that of `Cc1cc(CNc2cc(Cl)ccc2OCCS(C)(=O)=O)no1`, 48.1%.

Consider `CC(=O)Nc1nc(C2CCN(C(=O)C3CCC3)CC2)cs1`, for which the INHIBITION was 36.7%.

As for `c1cnc(Nc2cncc(C3CCCN(c4cnccn4)C3)n2)nc1` (stereo not drawn), the INHIBITION turned out to be -6.3%. As to `OC(c1cnn(-c2ccccc2)c1)C(F)(F)F` (stereo not drawn), the INHIBITION is recorded as 26.5%.

On to `N#CCCN(Cc1ccccn1)Cn1cc(Cl)cn1`, for which the INHIBITION stood at 46.4%.

On to `COc1ccccc1N1CCN(C(=O)COc2c(C)occc2=O)CC1`, for which the INHIBITION was 1.04%.

In the case of `CC(C)=CCN1CCC2(CC1)CC(=O)N(Cc1cc(F)cc(F)c1)C2`, the INHIBITION amounted to 38.6%. Then `CCc1cnc(N2C[C@@H]3C[C@H](C(=O)NC4CCC4)[C@H](C2)O3)nc1`, with 5.63%. In the case of `CCC(=O)Nc1c(C)nn(COc2cccc(F)c2)c1C` it was 26.7%. In the case of `CCn1nc(C)c(CNC(=O)C2COc3ccccc3C2)c1C` (stereo not drawn) it was 15.9%.

As to `CCCNS(=O)(=O)c1cc2c3c(c1)c(C)cc(=O)n3CCC2`, the INHIBITION is recorded as 22.85%. Then `O=C(c1c2c(N3CCCC3)ncnc2n2ccccc12)N1CCOCC1`, with 36.2%; and `CCN(C)C[C@@H]1CN(C(=O)NC2CCCCC2)C[C@@H]1CO`, with 24.5%; and `CC(C)N1CCC(Nc2ccn(C)n2)C1=O` (stereo not drawn), with 23.1%. In the case of `O=C(Cc1ccc(F)cc1)NCc1ccc(C(=O)O)o1` it was 1.62%. Then `Cc1ccc2nnc(C(=O)NCCCn3cccn3)nc2c1`, with 26.8%; and `CCCN(CCS(C)(=O)=O)C1CCc2ccccc2C1` (stereo not drawn), with 53.5%; and `CCS(=O)(=O)N1CCC2(CC1)CN(c1ccsc1)C(=O)CO2`, with 54.4%. For the compound `CNC(=O)C1CN(c2cc(C)ncn2)CCN1Cc1ccccc1` (stereo not drawn), the INHIBITION is reported as -42%. In the case of `COCc1cn(C2CCN(CCC(C)c3ccccc3)CC2)nn1` (stereo not drawn) it was 55.7%; in that of `COCc1nc(CN2CCN(c3ccc(OC)cc3)C(=O)C2C)no1` (stereo not drawn), 11%. In the case of `OCc1ccc(N2CCN(c3ncccn3)CC2)c(F)c1` it was 31.3%; in that of `Cc1cc(C(=O)NCc2cccn2C)nn1C`, 9.55%; in that of `Cc1ccc(CN(C)C(=O)CN2CCCC2Cn2cncn2)cc1` (stereo not drawn), 42.4%. For the compound `CN(C)C(=O)[C@H]1C[C@H]2CN(S(=O)(=O)c3ccccc3)C[C@@H]1O2`, the INHIBITION is 33.4%. In the case of `CCNC(=O)N1CCC2(C1)c1ccccc1S(=O)(=O)N2CCOC` (stereo not drawn) it was -1.15%; in that of `N#Cc1ccc(OCCCN2CCOC(Cn3cncn3)C2)cc1` (stereo not drawn), 36.1%. Turning to `Cc1ccc2c(n1)N(CCn1cccn1)CCN(CC1CC1)C2`, the INHIBITION came out at -6.3%. In the case of `CC(C)(C)c1nccc(C2(c3ccccc3Cl)CCNCC2)n1` it was 72.8%; in that of `COc1nsc2nc(C3CCCN3c3ncccn3)ccc12` (stereo not drawn), 25.49%. In the case of `COCCNC(=O)[C@H]1CN(c2ncccn2)C[C@H]2OCC[C@@H]12` it was 55.5%; in that of `CC(C)(C)n1ncc2c1CCCC2NCc1ccc2c(c1)CCO2` (stereo not drawn), 61%; in that of `COC[C@H]1CC[C@H]2[C@H](CCN2S(=O)(=O)Cc2ccccc2)O1`, -34.6%. On to `CCc1cc(N(C)Cc2ccncn2)n2nccc2n1`, for which the INHIBITION was found to be 10.4%. Then `Cc1noc(Cl)c1CCC(=O)N1CCN(c2ccccc2)CC1`, with 26.5%; and `COc1cccc(C(=O)NCCCN2CCc3ccccc3C2)c1OC`, with 25.3%. Then `O=C(c1ccncc1)N1CC[C@H]2[C@H]1CCN2S(=O)(=O)C1CC1`, with -69.3%; and `CCCSc1nn(CCCN(C)C)c2nc3sc(C)c(CC)c3c(=O)n12`, with 11.6%. With `Cc1nn(C)cc1C(C)Nc1ncc(C(N)=O)cc1Cl` (stereo not drawn), the INHIBITION is given as 71.1%.

On to `O=C(NCCC1CN(C2CCCC2)CCO1)c1cc(=O)[nH]c(=O)[nH]1` (stereo not drawn), for which the INHIBITION worked out at 51.5%. In the case of `O=C(NC1CC(F)(F)C1)[C@]12COC[C@H]1CN(Cc1cccnc1)C2`, the INHIBITION is 29.4%. In the case of `Cc1noc(C(C)C)c1C(=O)NCc1ccc(N(C)C)c(F)c1` it was 29.2%. In the case of `O=C(NC1CC1)c1cccc(S(=O)(=O)NCCc2nc(C3CC3)no2)c1` it was -86.5%.

On to `CC(=O)NCCNC(=O)CN1CCCC1Cn1nc(C)nc1C` (stereo not drawn), for which the INHIBITION came out at 1.56%. Then `Cc1nn(C)c2cnn(CCCNS(=O)(=O)Cc3ccccc3)c12`, with 41.6%. In the case of `CCC(NC(=O)C1CCN(S(C)(=O)=O)CC1)c1ccc(OC)cc1` (stereo not drawn) it was 73.6%.

Turning to `O=C(CN1CCOC(Cn2cccn2)C1)NCc1ccccn1` (stereo not drawn), the INHIBITION worked out at 11.2%. `N#Cc1ccccc1N1CCCN(CC(=O)Nc2ccc(Cl)cn2)CC1`: the INHIBITION came to 37.7%. For `CCOC(=O)C1CCCN(Cc2cc(C#N)n(C)c2C)C1` (stereo not drawn), the INHIBITION worked out at 24.7%. Regarding `Cc1cc(NCC2CCN(c3ccccc3)C2)n2ncnc2n1` (stereo not drawn), the INHIBITION amounted to 78.9%. For `Cc1cc(C(=O)N2CCC(Nc3cccnc3)CC2)c(C)s1`, the INHIBITION was -19.5%.
